Results on 40 sequences are retold here after the OligoGym collection.
Also: reference of the scale not given here.

One assay has as its target SEZ6L. The assay can be described thus: pooled miR-30 sensor sort-seq; sequence = guide strand. To be noted: shRNA.
TTGTCATGCAGCAACAGCCTCT: the sensor-assay potency score (higher = more potent) is -0.492.
In the case of TCCAGATACAATCTTCACCTTC, the sensor-assay potency score (higher = more potent) is -0.983.
The same measure, in the same setting: for TCGGACGTGAACTCGATGCGGA the value was -0.799; for TGGATATCTAAGAAGATCCGTT, -0.621; for TAATTTTCTCACAAAATGGGGG, -0.33.
The sequence TAGACTGTCACGTTGTATGTGC gave a sensor-assay potency score (higher = more potent) of 0.1.
Same read-out and setting: for TTATAGGTCGGGTCGGATGTAG the value was -0.637; for TTGGAGAAGCTCACACTGCAGA, -0.466; for TTGGTATCCATTTTCAGGCAGC, -0.526.
On the same count and under the same terms, for TGGAATAGTAGCGACATCTTGT the value was -0.571.

Another assay deals with SFRP4. Described as above. To be noted: shRNA.
Sequence TTTTACACTTGCACCGATCGGG returned a sensor-assay potency score (higher = more potent) of 0.497.
TTACTAAGCTGATCTCTCCATT registered a sensor-assay potency score (higher = more potent) of -0.515.
Same read-out and setting: in the case of TTTACACTTGCACCGATCGGGG it was -0.824; in that of TTTACTAAGCTGATCTCTCCAT, -0.0154; in that of TTGTCCTGAACTGTTCTCCGCT, 0.199.
TAGACAGGCAGCTCGTCGCAGG: the sensor-assay potency score (higher = more potent) is -0.454.
For TATGGATCTTTTACTAAGCTGA, the sensor-assay potency score (higher = more potent) was -0.661.
Regarding TTTACATCCACCACCGTTGTGA, the sensor-assay potency score (higher = more potent) amounted to 0.315.
The same measure, in the same setting: for TATCCACTTAACATCCTCCGGG the value was 0.611; for TTTTCAAGAAGCATCATCCTTG, 0.0999; for TTTTCTTCTTGTCCTGAACTGT, -0.361.
Sequence TTGGCATGAATAACATAGCTGT came in with a sensor-assay potency score (higher = more potent) of -0.164.

A further assay deals with SFT2D2. The assay is described as above. To be noted: shRNA.
Sequence TATAGCAAAACACGCAATGAAG showed a sensor-assay potency score (higher = more potent) of -1.77.
Regarding TGCAAAACACAACAGCACCATG, the sensor-assay potency score (higher = more potent) is -1.45.
Same read-out and setting: for TTTATCCTGGTACTCCAGCTTA the value was -0.866; for TTAATGAAGATGCCTCAACAAC, -1.49.
In turn, TTATCCTGGTACTCCAGCTTAA came in with a sensor-assay potency score (higher = more potent) of -1.39.
On the same count and under the same terms, for AAGAGGTGTAGTCCCTTCCTGG the value was -1.12.
In the case of TTGCAATCAAACGAGTAGGCTC, the sensor-assay potency score (higher = more potent) is -0.3.
Same read-out and setting: for TACAAAACTGTCCACCAGCTTC the value was -0.963; for ATCACAAGCAACACATTGCTGC, -0.583.
With TGATAGTTGCAATCAAACGAGT, the sensor-assay potency score (higher = more potent) was -0.692.
In turn, TCAAACATTCGCTTCAGCTGTT gave a sensor-assay potency score (higher = more potent) of 0.727.

The next assay concerns the target SFTA2. The assay is described as above. The conditions noted are these: shRNA.
With TCCATGTGAGCTGCCAAGGAGG, the sensor-assay potency score (higher = more potent) was -1.63.
The sequence AATTTGTCAGAAAAGACTCCTT showed a sensor-assay potency score (higher = more potent) of -0.354.
On the same count and under the same terms, in the case of TGGAGGGTGACGCTGGTCCCTG it was -1.43; in that of TCAAGCAATTCCAGGAAGCTGG, -0.742.
Turning to TTTGTCAGAAAAGACTCCTTCA, the sensor-assay potency score (higher = more potent) is 0.111.
The same measure, in the same setting: in the case of TCAGTTGCAAAGTCATACCCGG it was 0.0994; in that of ATTTGTCAGAAAAGACTCCTTC, 0.636.
